Results as given in PubChem BioAssay AID589 (National Center for Advancing Translational Sciences (NCATS), 2007).
In all, about 59,000 compounds went through this assay and about 6,200 (11%) were called active. Roughly 9% stayed inconclusive and do not appear here. This is one part of a sample in which actives are shown more often than they occur. No stated cut-off is given here; in the data, active means max dye-equivalent concentration above about 10 nM; inconclusive means mostly about 1.1 nM to 9.6 nM; inactive means weaker than that.

assay: qHTS Assay for Spectroscopic Profiling in 4-MU Spectral Region; conditions: compound autofluorescence, 340/450 nm, 4-MU equivalents; active compounds read high
Summary of the method: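 Compounds in 100 mM Tris, pH 8.0, incubated 15 min at room temperature, then fluorescence read at 340 nm excitation/450 nm emission. Signal converted to 4-MU dye-equivalent concentration using an on-plate six-point 4-MU standard curve.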

Max dye-equivalent concentration, inactive:
CCN1C(=O)/C(=C\N2CCN(c3cccc(Cl)c3)CC2)SC1=S
Cn1c(=O)cc(OCCCC(=O)N2CCN(c3ccccn3)CC2)c2ccccc21
Cc1cc(C)c2cc(CN(Cc3cccs3)Cc3nnnn3CC3CCCO3)c(=O)[nH]c2c1 (stereo not drawn)
CN(C)C(=O)/N=N\C(=O)N(C)C
Cn1c(SCC(=O)Nc2cccc(NC(=O)c3cccs3)c2)nnc1-c1ccncc1
CC(=O)c1c(N2CCOCC2)nc(=S)n(Cc2ccccc2)c1C
O=C(Cn1c(=O)n(Cc2ccco2)c(=O)c2ccccc21)NCC1CCCO1 (stereo not drawn)
Cc1cc2ccccc2n2c(SCC(=O)N3CCN(C(=O)c4ccco4)CC3)nnc12
COc1ccc(C)cc1NC(=O)c1[nH]c(C)c(C(C)=O)c1C
Cc1cccc(N(CC(O)CN(C)C)S(=O)(=O)c2ccccc2)c1 (stereo not drawn)
CCOC(=O)N1CCN(C(=O)CNC(=O)Cc2ccc(Cl)cc2)CC1
COCCNc1ccnc(-c2cccc(NS(C)(=O)=O)c2)n1
COC(=O)c1ccc(Oc2nc(Nc3ccc(F)cc3)nc(N3CCCC3)n2)cc1
COc1ccc(-n2c(SCC(=O)Nc3ccc4c(c3)OCO4)nnc2C(C)N2CCCCC2)cc1 (stereo not drawn)
COc1ccc(CCn2c(NCCCN3CCOCC3)nc3c2c(=O)[nH]c(=O)n3C)cc1
O=C(NC(c1ccccc1)c1ccccc1)N1CCN(CCO)CC1
Cc1cc(C)c(NC(=O)CS(=O)CC(=O)Nc2cccnc2)c(C)c1 (stereo not drawn)
COc1ccccc1N1CCN(C(=O)CSc2nnc(-c3ccoc3C)o2)CC1
CC(=O)Nc1ccc(-c2nn3c(C)nnc3s2)cc1C
CCC(C)Sc1nc2c(c(=O)[nH]c(=O)n2C)n1CC(O)COc1cccc2ccccc12 (stereo not drawn)
COc1cc([C@H]2c3cc4c(cc3[C@@H](O[C@@H]3O[C@H]5CO[C@@H](C)O[C@]5(O)C[C@H]3O)[C@@H]3COC(=O)[C@H]23)OCO4)cc(OC)c1O
COCCNC(=O)CN(C(=O)CCC(=O)Nc1cc(C)on1)c1ccc(C)cc1C
Cc1cc(C)n2nc(C(=O)Oc3ccc4c(c3)OCO4)nc2n1
Cc1ccc(-n2c(N)c(C(=O)N3CCOCC3)sc2=S)c(C)c1
Cc1ccc(N2CCN(S(=O)(=O)N(C)C)CC2)cc1Cl
COc1ccc(Cn2c(=O)sc3ccccc32)cc1OC
Cc1ccc(CC2CC(=O)N(c3ccc4c(c3)OCCO4)C2=O)cc1 (stereo not drawn)
CCCCC(CCC(=O)Nc1ccc(C(=O)OCC)cc1)C(=O)O (stereo not drawn)
O=C(O)CCCc1ccccc1
Cc1nc(CNS(=O)(=O)c2cccnc2)cs1
O=C(CN1C(=O)NC2(CCCCC2)C1=O)NCCC1=CCCCC1
CCOCCCNC(=O)c1c[nH]c2cc(C)ccc2c1=O
C=CCn1c(C(C)NC(=O)CC)nc2ccccc21 (stereo not drawn)
O=C(Nc1c(Cl)cccc1Cl)C1CCC1
CNc1cc(-c2c(C)noc2C)ncn1
O=C(CNC(=O)c1ccc(Cl)cc1Cl)NCC(=O)Nc1ccccc1N1CCOCC1
COC(=O)N1CCC[C@@]2(CCN(C(=O)NC(C)C)C2)C1
N#CC(C(N)=O)=C1CCC2(CC1)OCCCCO2
CC(C)NS(=O)(=O)c1ccc(CCC(=O)N2CCOCC2)cc1
CCOc1cc(C(=O)N2CCc3cc(OC)c(OC)cc3C2)ccc1OC(F)F
COC(=O)c1cn(CC(=O)NCc2cccs2)c2ccccc12
Cn1nnc(NC(=O)CSc2ncn[nH]2)n1
Cc1ccc(NC(=O)CCN2CCc3ccccc3C2)cc1
COc1ccc(CCN(C)CCN2C(=O)c3ccccc3C2=O)cc1OC
O=c1cnc2cnc(Nc3ccccc3)nc2n1Cc1ccc(F)cc1
CCOC(=O)c1cc(C)sc1NC(=O)C1CCC1
O=C(c1c(Cl)nc2sccn12)N1CCCc2ccccc21
O=C(NCc1ccc(Cl)cc1)c1cc2c(nc3sccn32)s1
O=C1N=C(N2CCOCC2)CS1
CN1CCc2[nH]nc(-c3n[nH]c4c3CN(C)CC4)c2C1
CN(C)CCNC(CC(=O)Nc1ccc(Cl)c(Cl)c1)C(=O)O (stereo not drawn)
Cc1ccc(Cn2nnc3c(=O)n(CC(=O)N4CCCCC4)cnc32)cc1
CC1(C)CCCC2=C1CC1C(=O)N(c3ccccc3)C(=O)C1C2 (stereo not drawn)
CCOc1cc(CO)ccc1OCC(=O)N1CCCCC1
O=C(CSc1nc(-c2ccco2)cc(C(F)(F)F)n1)NCc1cccs1
Cc1ccc(N(C(=O)CC2NC(=O)NC2=O)C2(C(=O)NC3CCCC3)CCCCC2)cc1 (stereo not drawn)
COc1ccc(C(=O)n2nc(-c3ccc(Cl)cc3)nc2N)cc1OC
c1coc(-c2nc3nc4ccccc4n3nc2-c2ccco2)c1
CC(C)NC(=O)N1CC[C@@]2(CCCN(C(=O)c3cccn3C)C2)C1
c1coc(CNc2ncnc3ccccc23)c1
CCN(Cc1ccncc1)C(=O)[C@@H](CO)c1ccccc1
COc1ccc(Cc2nnc(NS(=O)(=O)Cc3ccccc3)s2)cc1
O=C(NCCc1ccccn1)c1ccc(COc2ccccc2)o1
COc1cc(OC)cc(-c2nc3nc(C)c(CCC(=O)NCc4ccco4)c(C)n3n2)c1
Cc1ccc(Cc2nc(-c3cccc(C)c3)no2)cc1
Cc1ccnc(SCCn2c(Br)nc3c2c(=O)[nH]c(=O)n3C)n1
O=C(O)CSCc1nc2ccccc2s1
Cc1cc(C(=O)NCCCc2ccccc2)no1
COc1ccc(OC)c(CNC(=O)C2CCCN(c3nc4ccccc4o3)C2)c1 (stereo not drawn)
Cn1c2c(c(=O)n(C)c1=O)C(c1ccc(O)cc1)Nc1ccccc1O2 (stereo not drawn)
O=C(c1cccs1)N1CCC(c2nc3ccccc3s2)CC1
CCOc1cc(CN2CCN(C(=O)CC(C)C)CC2)ccc1OC
CCOC(=O)C1CCN(C(=O)C2CCN(S(=O)(=O)N3CCCC3)CC2)CC1
O=C(CSc1nnc(-c2cnccn2)n1Cc1ccco1)c1ccc(Cl)c(Cl)c1
CCOC(=O)c1c(NC(=O)CCC(=O)NCc2ccco2)sc2c1CCCC2
COc1ccc(-n2nnnc2SCC(=O)c2ccc(OC)c(OC)c2)cc1
O=C(Nc1cccc(OCC(=O)N2CCOCC2)c1)C1CCCCC1
NCCNCC1CCNCC1
CCOc1ccccc1NC(=O)CCN1CCN(S(=O)(=O)c2ccc(OC)cc2)CC1
CC(=O)Nc1ccc(S(=O)(=O)N2CCN(CCCOc3cc(C)ccc3C)CC2)cc1
Cn1nnnc1SCC(=O)N1CCN(C(c2ccccc2)c2ccccc2)CC1
CCOC(=O)c1cnc(SCC(=O)NCc2ccco2)nc1N
CC(=O)c1cnc(Nc2nc(C)c3cc(C)ccc3n2)nc1C
CCc1ccc(NC(=O)CSc2nnc(-c3cnccn3)n2Cc2ccco2)cc1
CCOC(=O)c1sc(=S)n2c1[nH]c(=O)c1ccc(C(=O)OC)cc12
CCCCC(=O)Nc1ccc2c(c1)OCCO2
COc1ccc(CCNC(=O)C2CCN(c3nn4c(=O)cc(C)nc4s3)CC2)cc1OC
Cc1cc(C)nc(N2CCN(c3ncnc4c3oc3ccccc34)CC2)n1
Cn1c(=O)c2c(ncn2CC(=O)N2CCN(c3ccccc3)CC2)n(C)c1=O

Max dye-equivalent concentration, active:
CCOC(=O)N1CCC(NC(=O)CCc2cn(C)c3ccccc23)CC1 380 nM
Cc1cc(C(F)(F)F)n2ncc(-c3ccccc3)c2n1 12 nM
N#Cc1cccc(-c2nc3cnc(N4CCNCC4)nc3n(C3CC3)c2=O)c1 300 nM
CCOC(=O)c1[nH]c2ccc(OC)cc2c1NC(=O)CCN1CCN(Cc2ccccc2)CC1 57 nM
COCCn1c(=O)c(-c2cccs2)nc2cncnc21 74 nM
CCCn1nnc2sc3c(c2c1=O)CCC(C)C3 (stereo not drawn) 33 nM
Cc1cc(C)c2c(n1)nn1c(N3CCN(c4cccc(Cl)c4)CC3)cc(C)nc21 100 nM
Cc1nc2cnc(N3CCN(C)CC3)nc2n(C[C@H]2CCCO2)c1=O 48 nM
Fc1ccc(-c2nnc3sc(-c4ccc5c(c4)OCO5)nn23)cc1 26 nM
Cn1c(-c2ccco2)nc2cc3ccccc3cc21 890 nM
COc1ccc(Cl)cc1NC(=O)c1oc(C)nc1C 15 nM
COc1ccc(NS(=O)(=O)c2ccc(NC(=O)C(C)(C(F)(F)F)C(F)(F)F)cc2)nn1 20 nM
O=c1[nH][nH]c(=O)c2cc(N3CCCC3)ccc12 53 nM
Cc1ccc(C(=O)CS(C)(=O)=O)cc1 20 nM
CCCN1CC=C2C(C#N)=C(N)C(C#N)(C#N)C(c3cc(OC)ccc3OC)C2C1 (stereo not drawn) 120 nM
CCCCOC(=O)c1[nH]c(C)c(C(=O)OC)c1C 360 nM
CCn1c(=N)c(S(=O)(=O)c2ccc(F)cc2)cc2c(=O)n3ccccc3nc21 590 nM
CCOC(=O)CCc1c(C)c2ccc(OCc3nn[nH]n3)c(C)c2oc1=O 24 nM
O=C(Nc1ccc(-c2nnc(-c3ccccc3)o2)cc1)c1ccc(Br)o1 37 nM
